Compounds with a hit are over-represented: about 9.3% of the library has one in this group of screens.
FLuc counter: firefly luciferase modulation, counter-screen for miR-21 project | P08659 | purified FLuc, Km substrates, luminescence inhibition | Potency, µM (highest dose often 57.5 µM), for the others: top-dose activity change, negative = inhibition, actives largely listed as inhibitors | 6.9% of 360,000 active | AID 588342;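 also: plate controls were vehicle for no effect and reference inhibitor for full effect; nearly all actives have a fitted effect of over 55% in size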
Target sequence (P08659 whole entry, looked up): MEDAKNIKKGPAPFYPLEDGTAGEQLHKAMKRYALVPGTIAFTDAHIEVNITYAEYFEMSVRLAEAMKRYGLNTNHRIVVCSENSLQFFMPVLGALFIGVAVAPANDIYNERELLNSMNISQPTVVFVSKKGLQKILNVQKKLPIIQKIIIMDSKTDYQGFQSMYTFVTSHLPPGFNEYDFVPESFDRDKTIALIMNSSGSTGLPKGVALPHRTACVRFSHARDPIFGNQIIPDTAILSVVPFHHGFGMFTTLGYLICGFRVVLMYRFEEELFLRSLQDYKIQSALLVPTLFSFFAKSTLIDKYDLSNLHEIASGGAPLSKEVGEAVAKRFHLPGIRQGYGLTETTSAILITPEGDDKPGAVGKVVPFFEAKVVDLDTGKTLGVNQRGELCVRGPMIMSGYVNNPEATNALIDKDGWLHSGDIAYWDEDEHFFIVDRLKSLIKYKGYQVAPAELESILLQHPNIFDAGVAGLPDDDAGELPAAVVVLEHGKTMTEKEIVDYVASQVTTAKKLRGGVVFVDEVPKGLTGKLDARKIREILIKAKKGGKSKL
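Biochemical qHTS of compounds, final roughly 60 µM downward over six points, against 10 nM purified firefly luciferase using Km concentrations of substrates (10 uM D-luciferin, 10 uM ATP) in Tris acetate pH 7.5 buffer; luminescence output.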
ELG1 repair inh: inhibitors of ELG1-dependent DNA repair in HEK293T cells | HEK293T ELG1-luciferase reporter, luminescence, 16 h; DNA damage induced by 5-fluorouridine | Potency, µM (series often up to 46.1 µM), without a hit: top-dose activity change, negative = inhibition, most hits filed as inhibitors | 2.3% of 330,000 active; also: % is scaled to controls: 0 for no effect and ±100 for the full control effect; nearly all actives have a fitted effect of over 55% in size
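Luminescence from the luciferase reporter, measured 30 min after ONE-Glo reagent at room temperature, was the read-out. Beforehand, 2,000 cells per well were exposed for 16 hr at 37 °C to 5-fluorouridine together with compound or vehicle.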
Rab9 promoter act: activators of Rab9 promoter; 2.8% of 320,000 active; Potency, µM (top dose mostly 9.22 µM), for the others: at the highest dose activation, negative = inhibition, most hits filed as activators; AID 485297; Huh7 Rab9 promoter-luciferase reporter, luminescence, 24 h; also: % of control where 0% means no effect; nearly all actives have a fitted effect of over 60% in size
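Huh7 cells stably carrying a Rab9 promoter-luciferase reporter, 1500 cells per well in OP-MEM I with 10% FBS, treated with compound 24 hours at 37C. Luciferase activity read by luminescence after 10 minutes with Amplite reagent.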
SMN2 splice enh: enhancers of SMN2 splice variant expression | HEK293 SMN2-luciferase splicing reporter, luminescence, 30-36 h | 2.8% of 210,000 active | Potency, µM (top dose mostly 46.1 µM), without a hit: top-dose activity change, positive = activation, actives largely listed as activators; also: % of control where 0% means no effect; nearly all actives have a fitted effect of over 55% in size
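qHTS luciferase splicing reporter: luminescence rises when SMN2 exon 7 is included in transfected HEK293 cells. Compound exposure lasted 30-36 h at 37C, with 4.5 mM final sodium butyrate as control, followed by a ONE-Glo read.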
ELG1 genotox: inducers of genotoxicity in HEK293T ELG1-luciferase cells; HEK293T ELG1-luciferase reporter, luminescence, 16 h; Potency, µM (highest dose often 46 µM), inactives show at the top dose activity change, positive = activation, hits mostly activators; 1.3% of 330,000 active; also: % of control where 0% means no effect; nearly all actives have a fitted effect of over 60% in size
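Luminescence read-out: rising ELG1-luciferase signal, reflecting elevated ELG1 protein under genetic stress, flags genotoxic compounds. Cells were treated for 16 hr at 37 °C before ONE-Glo detection.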
NPC1 prom act: NPC1 promoter activation. Potency, µM (series often up to 9.22 µM), for the others: at the highest dose activation, hits mostly activators. Huh7 NPC1 promoter luciferase reporter, 24 h. 2.4% of 320,000 active; also: % of control where 0% means no effect; nearly all actives have a fitted effect of over 60% in size
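In 1536-well qHTS, Huh7 cells harboring an NPC1 promoter–luciferase construct received compound for 24 h; activation was quantified by luminescence following luciferase reagent addition.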
* hit, by the source's call. Calls follow the shape of the dose curve; as a rule, active = well fitted curve in the direction sought with a large enough effect; inconclusive = small, poorly fitted or top-dose-only effect, or another doubt; inactive = no such curve, though single readings can be large; an effect the other way counts as inactive or inconclusive. Potency is read from the fitted curve at half-maximal effect.

Screening Cc1nn(Cc2ccccc2Cl)c(C)c1C(=O)NCc1ccco1 returned FLuc counter -0.5%, ELG1 repair inh 6.7%, Rab9 promoter act 0.0%, SMN2 splice enh 26.8%, ELG1 genotox 1.4% and NPC1 prom act -2.3%.
CCN(CC)S(=O)(=O)c1ccc(N2CCOCC2)c(NCC(=O)Nc2ccc(F)cc2)c1 was read as FLuc counter 3.8%, ELG1 repair inh inconclusive, Rab9 promoter act -3.9%, SMN2 splice enh 7.3%, ELG1 genotox 2.5% and NPC1 prom act -7.4%.
Screening O=C(COc1ccccc1)Nc1ccccc1OCc1cc(=O)n2ccccc2n1 returned FLuc counter -4.7%.
COc1ccc(CNC(=O)/C=C/c2cc3c(cc2Br)OCO3)cc1 was read as FLuc counter -0.9%, ELG1 repair inh 5.0%, Rab9 promoter act 7.5%, SMN2 splice enh 2.7%, ELG1 genotox -0.6% and NPC1 prom act -0.1%.
Screening O=C(NN1C(=O)/C(=C/c2cccs2)SC1=S)c1ccncc1 returned FLuc counter -11.6%, ELG1 repair inh 4.11µM*, Rab9 promoter act -3.1%, ELG1 genotox -19.3% and NPC1 prom act 1.3%.
Screening COc1ccc(-c2noc(CCC(=O)N3CCN(c4ccc(F)cc4)CC3)n2)cc1 returned ELG1 repair inh 19.7% and ELG1 genotox -3.1%.
Screening CCN(CC)CCNS(=O)(=O)c1ccc2c3c(cccc13)C(=O)N2 returned FLuc counter 7.7%, ELG1 repair inh -15.0%, Rab9 promoter act -1.9%, ELG1 genotox -9.3% and NPC1 prom act 5.1%.
Cc1ccc(C(=O)NCCc2c[nH]c3ccccc23)s1 was read as FLuc counter 12µM*, ELG1 repair inh inconclusive, Rab9 promoter act 3.16µM*, ELG1 genotox inconclusive and NPC1 prom act 3.55µM*.
For CN1CCN(C(=O)/C(=C/c2cn(S(=O)(=O)N(C)C)c3ccccc23)NC(=O)c2ccccc2Cl)CC1 the results were FLuc counter 3.0%, ELG1 repair inh 4.0%, Rab9 promoter act 6.6%, ELG1 genotox -4.8% and NPC1 prom act -3.2%.
N#C/C(=C(/O)CSc1ccccc1C(=O)O)c1nc2ccccc2s1 was read as FLuc counter 4.8%, ELG1 repair inh inconclusive, Rab9 promoter act 0.2%, SMN2 splice enh 1.9%, ELG1 genotox 0.4% and NPC1 prom act 0.0%.
`CC(=O)Nc1ccc(NC(=O)c2ccc(C3SCC(=O)N3CCc3ccccc3)cc2)cc1` (centres undefined) gave FLuc counter -1.5%, ELG1 repair inh 23.1µM*, Rab9 promoter act -4.1%, SMN2 splice enh -25.8%, ELG1 genotox -4.4% and NPC1 prom act -1.9%.
Screening CCC(C)N(C(=O)COC(=O)CNC(=O)c1sc2ccccc2c1Cl)C1CCS(=O)(=O)C1 (centres undefined) returned FLuc counter 21.3µM*, ELG1 repair inh inconclusive, Rab9 promoter act -1.6%, ELG1 genotox 11.3% and NPC1 prom act 5.6%.
Screening CCOc1ccc2oc(C(=O)NNC(=O)c3ccccc3O)c(C)c2c1 returned FLuc counter 10.7µM*, ELG1 repair inh 16.4%, Rab9 promoter act 16.2%, ELG1 genotox inconclusive and NPC1 prom act 20.7%.
`Clc1ccccc1CSc1nncn1-c1cccnc1` gave FLuc counter 3.4%, ELG1 repair inh 8.8%, Rab9 promoter act -1.1%, SMN2 splice enh 4.3%, ELG1 genotox 0.4% and NPC1 prom act 1.2%.
COc1ccc(-c2noc(COc3ccccc3OC)n2)cc1OC was read as FLuc counter inconclusive, ELG1 repair inh -14.4%, Rab9 promoter act 2.8%, SMN2 splice enh 11.9%, ELG1 genotox inconclusive and NPC1 prom act 13.1%.
`Cc1ncc(CO)c(/C=N/Nc2cccc(Cl)n2)c1O` gave FLuc counter inconclusive, ELG1 repair inh inconclusive, Rab9 promoter act 10.3%, ELG1 genotox -3.7% and NPC1 prom act -1.4%.
`CC1CC1c1ccc(/C=C(\C#N)C(=O)Nc2cc(Cl)ccc2Cl)o1` (centres undefined) gave FLuc counter 1.2%, ELG1 repair inh -0.1%, Rab9 promoter act -3.8%, SMN2 splice enh 8.7%, ELG1 genotox -1.9% and NPC1 prom act -1.6%.
O=C1N/C(=N\S(=O)(=O)Cc2ccccc2)S/C1=C/c1cccc([N+](=O)[O-])c1 was read as FLuc counter inconclusive, ELG1 repair inh 14.8%, Rab9 promoter act -2.9%, ELG1 genotox 6.6% and NPC1 prom act -5.1%.
For Cc1cccc(OC(C)c2ccnc3nc(/N=C/N(C)C)nn23)c1 (centres undefined) the results were FLuc counter -0.2%, ELG1 repair inh 3.7%, Rab9 promoter act 2.1%, SMN2 splice enh -9.7%, ELG1 genotox -1.9% and NPC1 prom act 0.1%.
`O=c1[nH]c(CSc2ccccn2)nc2c1oc1ccccc12` gave FLuc counter 2.69µM*, ELG1 repair inh inconclusive, Rab9 promoter act 0.794µM*, SMN2 splice enh 1µM*, ELG1 genotox inconclusive and NPC1 prom act 3.55µM*.
For Clc1ccc(CN2CCN(c3ncnc4scc(-c5cccs5)c34)CC2)cc1 the results were FLuc counter 3.5%, ELG1 repair inh 23.1µM*, Rab9 promoter act -30.8%, SMN2 splice enh -40.7%, ELG1 genotox -9.1% and NPC1 prom act 0.3%.
`COc1cccc(NC(=O)Nc2cccc(C(=O)O)c2)c1` gave FLuc counter 0.169µM*, ELG1 repair inh inconclusive, Rab9 promoter act inconclusive, ELG1 genotox -10.2% and NPC1 prom act inconclusive.
Screening COc1ccc(CCN(C)C(=O)c2cc(S(=O)(=O)NCc3ccccc3)ccc2C)cc1OC returned FLuc counter 8.5%, ELG1 repair inh 8.2µM*, Rab9 promoter act -10.2%, ELG1 genotox -8.4% and NPC1 prom act 0.4%.
Screening COc1ccccc1-c1cc(C(=O)Nc2cccnc2)no1 returned FLuc counter 6.75µM*, ELG1 repair inh inconclusive, Rab9 promoter act 25.1%, SMN2 splice enh 26.7%, ELG1 genotox 18.4µM* and NPC1 prom act inconclusive.
`CCC(=O)N(C)CCc1cc2c(c(OC)c1/C=N/NC(=O)[C@H]1C[C@@H]1c1ccccc1)OCO2` gave FLuc counter 7.8%, ELG1 repair inh inconclusive, Rab9 promoter act -3.7%, ELG1 genotox -2.0% and NPC1 prom act -1.8%.
Screening C/C(=N\Nc1ccccc1[N+](=O)[O-])c1ccccc1O returned FLuc counter 5.36µM*, ELG1 repair inh inconclusive, Rab9 promoter act -0.5%, ELG1 genotox 20.6µM* and NPC1 prom act 8.4%.
For N/C(=N\OC(=O)c1ccc2ccccc2c1)c1ccccc1Cl the results were FLuc counter 1.9µM*, ELG1 repair inh inconclusive, Rab9 promoter act 3.98µM*, ELG1 genotox 23.1µM* and NPC1 prom act 3.16µM*.
